Results from the supplement of paper PMC6555819.

What follows are sequences tested on VDR:RXRa (NR concentration 270 nM, RXRa partner concentration 90 nM) (assay: PBM binding z-score (relative to random genomic background probes); higher = stronger binding; sequences stand for … in GC…GCGATTGACAGCGTAGAATGAAGG).
Procedure: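 Protein-binding microarray (Agilent 4x180K custom design, double-stranded 60-nt probes: 5' GC cap, 34-nt variable region, 24-nt constant primer region; full probe sequence given). Purified or IVT nuclear receptor:RXRα heterodimers (3:1 NR:RXRα, mostly 270:90 nM) or homodimers were incubated for 1 h in PBS with 2% milk and no ligand, then detected with Alexa488 antibodies. Fluorescence from o1-orientation probes (~5 replicates averaged) was converted to z-scores against 500 random hg19 background probes. Variable regions are seed direct-repeat (DR0–DR5) sites, all their single-nucleotide variants and half-site ablations.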

| Sequence | PBM binding z-score |
| --- | --- |
| TCCGACAGGTGAAGGTAACTCAGGTACGCAGTCG | 0.225 |
| TCTTGTAGATCAAGCAGGTTAAGAAAGCCTGAGT | 0.61 |
| CCTACTAGGCCATCAGGTCATTGATATCAACGTT | 2.26 |
| GCGAATGGGGCAAAGCAGGTTACCATAAGGTTGG | 0.361 |
| TTACCAAGTTGAAGGTCGTTGATCCCTCTGTAGA | 1.13 |
| TAGCCTAGGTCATGGGCCAGTAGACCACGCGAAC | 1.85 |
| CGAACTAGGTCAGAACAGGACCGTGAAGGATGAT | -0.102 |
| GATACAGGGTCAGCTAGAGGCCCGAGTATGGAAA | 2.11 |
| AGCACGAGGGCAATGAGTTGATAGCACGGGTGGC | 5.06 |
| CCTTACGGGTCACGAGGTTATGGCACGACGAGCG | 4.99 |
| TCATGTAGGTAAAAGGTGAAAGTCGGTGTGGTAA | 1.57 |
| CCTACTGGGCCAAAGGTCATTGGTTCCAATGCTC | 4.8 |
| ACTATTAGTTGAGACGAAGGCAACCGATAGGTTG | -0.504 |
| GCTGCTAGGTCAACTGATGGTCAGCTGAAGCTCG | 1.61 |
| CTCGAAAGGTCGGTTGAGGTGATTATACGGATAA | 3.1 |
| TGTCAAAGTTTAAAGGTAACGTAAGTATCCACAC | 1.33 |
| TTACCAAGGTGAAGGTCGTAGATCCCTCTGTAGA | 0.681 |
| TAGCCTAGGTCCTGCGGGCCAGTATAGTGTCGGC | -1.05 |
| TGAATGAGGTTATAAGATCAGGCAACGTTGCAAA | 0.915 |
| CGAACGAGGGCATGAGCTGATAGCAAATGCCGAT | 0.355 |

| Sequence | PBM binding z-score |
| --- | --- |
| GCTTACGAGTCAAAGGTTATAGCATGAATAGAAT | 2.16 |
| TAGCCTTGGTCATGGGCCAGTATACCACGCGAAC | -0.347 |
| GCGACTGGGGCATCAGCAGGTTAGCATAACTTAA | -0.526 |
| AGTCAAAGTTCATCTAGGTAACGCAAGATATGCT | 4.91 |
| CAAACTAGGTCACCGGAAGTTCAAAGTCCGCATG | 6.24 |
| GCCACTGGGGCATCAGCAGGTTACCATAACTTAA | -0.378 |
| CCTTACGGGTCACTGACAGGTTATGGCATTTGGA | 3.75 |
| TTACCAAGGTGAAGGTCGTTGCTCCCTCTGTAGA | 1.36 |
| GCTATTAGTTGAAAGGGCAATCGAATGATTCTCG | 0.219 |
| TAGCCTACGTCAGATCGGGCCAGTATACGCTATA | -0.713 |
| ATCTCTAAGTAACAAGTTCAGTGAAAGAGAGGAC | 1.87 |
| AAATGTAGGTTAGCTGGGGTCATTCAGACTAGGC | 6.03 |
| AGAACGAGGGCAATAAGTTGATAGCACGGGTGGC | 3.26 |
| CGTCCAACGTCAATGCTAGGTCAGTGAAAGCATT | 0.103 |
| TCGAGTAGGTTAGTCGTGGCATTCAGCCAACATA | -0.0269 |
| ATCTCTAGTTAAAGATAGTTCAGTGAATGCAAAT | 1.04 |
| TGAATGAGGTTATAAGCTCAGGGAACGTTGCAAA | 0.693 |
| TTACCAAGGTGAGCTGAGGTGGTTGATCCAACTC | -0.288 |
| CATACTGGGCCAAAAAGGTCATTGATGCCGATAA | 5.08 |
| ATCTCTAGGTAAAAGTTCAGTGTATCCCGAGGAT | 1.56 |
